Consider 33 compounds from PubChem BioAssay (Tox21).

Where “and” joins values, the source holds several entries; their conditions need not be identical. Equal values may be shown once. Results filed as inconclusive are left out. A structure can be active in one record and inactive in another. Calls of active or inactive are those of the source. Calls come from the whole dose curve; as a rule, active = well fitted curve in the direction sought with a large enough effect in the repeat runs; inconclusive = weak or mixed curves; inactive = no such curve, though single readings can be large; an effect the other way counts as inactive or inconclusive.
% is set by controls: 0 for no effect and ±100 for the full control effect; potency is the fitted concentration of half-maximal effect.

A short description of the first assay: qHTS assay to identify small molecule antagonists of the retinoid acid receptor (RAR) signaling pathway - cell viability counter screen (AID 1159551). Note: nearly all actives have a fitted effect of over 35% in size. Conditions: C3RL4 cells viability, ATP luminescence (CellTiter-Glo), 6 h; series mostly up to 92.4 µM; activity change, negative = cytotoxicity: at the top concentration. The procedure, abridged:
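Cytotoxicity counter screen: ATP content quantified by CellTiter-Glo luminescence in C3RL4 cells treated 6 hr at 37 C with compound and retinol (1 uM final). Cells plated at 1,000/well and cultured overnight before dosing.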
For orientation: In qHTS, concentration-response curves come from the screen itself.
As for `CON(C)C(=O)Nc1ccc(Br)c(Cl)c1`, the “activity change, negative = cytotoxicity” value is -3.65% (inactive).
With `O=C1C2CC=CCC2C(=O)N1SC(Cl)(Cl)Cl` (centres undefined), the Potency result was “inactive and 26.9 µM (active)”.
`O=C(Cl)C(Cl)(Cl)Cl`: the “activity change, negative = cytotoxicity” value is 1.48% (inactive).
As for `CCN(CCO)CCn1c(Cc2ccccc2)nc2c1c(=O)n(C)c(=O)n2C`, the “activity change, negative = cytotoxicity” value was 0.0354% [at 42.5 µM] (inactive).
For `CN1COCN(Cc2cnc(Cl)s2)/C1=N\[N+](=O)[O-]`, the “activity change, negative = cytotoxicity” value is -0.54% (inactive).
The same measure, in the same setting: with `CC(C)(N)Cc1ccccc1Cl` the figure was -1.51% [at 42.5 µM] (inactive).

The nature of a further assay: qHTS assay to identify small molecule antagonists of the retinoic acid receptor (RAR) signaling pathway (AID 1159552; note: nearly all actives have a fitted effect of over 50% in size). Conditions: C3RL4 RARE luciferase reporter, retinol-stimulated, 6 h; series mostly up to 92.4 µM; activity, negative = inhibition: at the top concentration. The procedure, abridged:
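Cells of the C3RL4 line were seeded, incubated overnight, then dosed with compounds in DMSO followed immediately by retinol (1 uM final). Six hours later luciferase detection reagent went in; signal was measured after 30 min at RT.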
As to `O=C1CC(=O)NC(=O)N1`, the “activity, negative = inhibition” value is 1.78% (inactive).
On the same count and under the same terms, in the case of `CC(C)[N+](C)(CCC(C(N)=O)(c1ccccc1)c1ccccc1)C(C)C` it was 6.27% [at 42.5 µM] (inactive); in that of `S=C=S`, 25.6% (inactive); in that of `Cn1c(CCCC(=O)O)nc2cc(N(CCCl)CCCl)ccc21`, 2.82% [at 42.5 µM] (inactive).
Still for that read-out and setting: in the case of `CCSC(=O)Cl` it was 0.119% (inactive); in that of `CC(C)(C)c1cc(O)ccc1O`, 137% (inactive); in that of `CCC(C)(C#N)N=NC(C)(C#N)CC` (centres undefined), -5.82% (inactive).
On to `O=C(Cl)C(Cl)Cl`, for which the “activity, negative = inhibition” value was -2.13% (inactive).
For the compound `COP(=O)(OC)O/C(C)=C/C(=O)N(C)C`, the “activity, negative = inhibition” value was -0.931% (inactive).
In the case of `CON(C)C(=O)Nc1ccc(Br)c(Cl)c1`, the “activity, negative = inhibition” value is 74.7% (inactive).
Same read-out and setting: with `COc1ccc(C=O)cc1O` the figure was -6.9% (inactive); with `CCN[C@@H](C)Cc1ccccc1`, 5.77% (inactive).
Turning to `O=C1C2CC=CCC2C(=O)N1SC(Cl)(Cl)Cl` (centres undefined), the Potency entry was “inactive and 5.36 µM (active)”.
With `O=C(Cl)C(Cl)(Cl)Cl`, the “activity, negative = inhibition” value is -20.4% (inactive).
On to `CCN(CCO)CCn1c(Cc2ccccc2)nc2c1c(=O)n(C)c(=O)n2C`, for which the “activity, negative = inhibition” value is 0.723% [at 42.5 µM] (inactive).
Same read-out and setting: with `CCOC(=O)C(SP(=S)(OC)OC)c1ccccc1` (centres undefined) the figure was -0.217% (inactive).
Still for that read-out and setting: with `CCOC(=O)NC(C)(C)Cc1ccc(Cl)cc1` the figure was 3.79% [at 42.5 µM] (inactive).
As for `C=CCc1cc(OC)c2c(c1)OCO2`, the “activity, negative = inhibition” value is -4.44% (inactive).
Consider `CN1COCN(Cc2cnc(Cl)s2)/C1=N\[N+](=O)[O-]`, for which the “activity, negative = inhibition” value is 2.89% (inactive).
Same read-out and setting: with `NC(=O)CS(=O)C(c1ccccc1)c1ccccc1` (centres undefined) the figure was 5.28% [at 42.5 µM] (inactive); with `CCCCCCCCSC(=O)Oc1cc(Cl)nnc1-c1ccccc1`, -20.9% (inactive); with `C1CN2CCC1CC2`, 3.13% [at 42.5 µM] (inactive).
Regarding `ClC1=C(Cl)C2(Cl)C(CBr)CC1(Cl)C2(Cl)Cl` (centres undefined), the Potency was 54.5 µM (active) and inactive.
In the case of `CCC1(c2ccccc2)C(=O)N(COC)C(=O)N(COC)C1=O`, the “activity, negative = inhibition” value was 13.6% [at 42.5 µM] (inactive).
Regarding `NNC(N)=O`, the “activity, negative = inhibition” value was 39% (inactive).
The same measure, in the same setting: in the case of `Cc1cccc2sc3nncn3c12` it was -14.3% (inactive); in that of `CNC(=O)O/N=C(/CSC)C(C)(C)C`, 5.13% (inactive); in that of `COC(=O)c1ccc(CBr)cc1`, 104% (inactive).
Still for that read-out and setting: with `CCN(CC)C1CCCCC1` the figure was 6.02% (inactive); with `CC(C)(N)Cc1ccccc1Cl`, 1.43% [at 42.5 µM] (inactive); with `CC#Cc1cc(C)nc(Nc2ccccc2)n1`, 65.7% (inactive).
In the case of `CON(C)C(=O)Nc1ccc(Br)cc1`, the “activity, negative = inhibition” value was 91.2% (inactive).
Still for that read-out and setting: with `CC1NCCOC1c1ccccc1` (centres undefined) the figure was 10.9% [at 42.5 µM] (inactive).
